The values that follow come from PubChem BioAssay (EPA / NIEHS).

Read-out in experiment [1]: Urokinase-type plasminogen activator receptor (uPAR), PLAUR (gene 5329)
Description: BSK_4H_uPAR: BioMAP Diversity Plus: 4H Assay for Urokinase-type plasminogen activator receptor (uPAR) Biomarker Activity (AID 2283030). The note with it: primary human endothelial cells (HUVEC); actives raise or lower the signal. The essentials: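 Primary human umbilical vein endothelial cells were exposed to chemical for 24 h before cell-surface uPAR was quantified by ELISA. Activity was fitted bidirectionally against the DMSO negative control baseline.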

Read-out in experiment [2]: Vascular endothelial growth factor receptor 2 (Homo sapiens) (UniProt P35968)
Kind of experiment: BSK_4H_VEGFRII: BioMAP Diversity Plus: 4H Assay for Vascular endothelial growth factor receptor 2 (VEGFR2) Biomarker Activity (AID 2283031).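 For AC50: cell-surface VEGFR2 protein level quantified by ELISA.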 The note with it: primary human endothelial cells (HUVEC); actives raise or lower the signal. The essentials: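 Primary human umbilical vein endothelial cells in the BioMAP 4H system were dosed with test chemical, and 24 h later VEGFRII was measured by ELISA. Activity was fitted bidirectionally against DMSO as negative control and baseline.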

Read-out in experiment [3]: Human Leukocyte Antigen - DR isotype (HLADR), HLA-DRA (gene 3122)
Kind of experiment: BSK_BE3C_HLADR: BioMAP Diversity Plus: BE3C Assay for Human Leukocyte Antigen - DR isotype (HLADR) Biomarker Activity (AID 2283032). The note with it: primary human bronchial epithelial cells; actives raise or lower the signal. In short, it runs like this:
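Human primary bronchial epithelial cells in the BE3C system were exposed to chemicals for 24 h, after which HLA-DR levels were quantified by ELISA. Activity was fitted bidirectionally, gain or loss of signal, against DMSO as negative control and baseline.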

Read-out in experiment [4]: Vascular cell adhesion molecule 1 (VCAM1), VCAM1 (gene 7412)
Description: BSK_4H_VCAM1: BioMAP Diversity Plus: 4H Assay for Vascular cell adhesion molecule 1 (VCAM1) Biomarker Activity (AID 2283033).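 For outcome: cell-surface VCAM-1 protein measured by ELISA.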 The following applies: primary human endothelial cells (HUVEC); actives raise or lower the signal. In short, it runs like this: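 Primary human umbilical vein endothelial cells were exposed to chemicals for 24 h, after which VCAM-1 was quantified by ELISA. Responses were fitted bidirectionally against DMSO as negative control and activity baseline.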

Read-out in experiment [5]: Interferon-gamma inducible Protein 10 (IP10), CXCL10 (gene 3627)
Kind of experiment: BSK_BE3C_IP10: BioMAP Diversity Plus: BE3C Assay for Interferon-gamma inducible Protein 10 (IP10) Biomarker Activity (AID 2283034). The note with it: primary human bronchial epithelial cells; actives raise or lower the signal. The essentials: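 Human primary bronchial epithelial cells were exposed to chemicals for 24 hours, after which IP-10 levels were measured by ELISA. Data were fitted bidirectionally against DMSO, which served as the negative control and activity baseline.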

Read-out in experiment [6]: Monokine induced gamma interferon (MIG), CXCL9 (gene 4283)
Kind of experiment: BSK_BE3C_MIG: BioMAP Diversity Plus: BE3C Assay for Monokine induced gamma interferon (MIG) Biomarker Activity (AID 2283035).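 For outcome: MIG protein measured by ELISA in BE3C cultures after 24 h of dosing.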 The note with it: primary human bronchial epithelial cells; actives raise or lower the signal. In short, it runs like this:
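MIG level was determined by ELISA after 24 h chemical treatment of primary human bronchial epithelial cells. Values were fitted bidirectionally with DMSO as the negative control and activity baseline.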

Read-out in experiment [7]: Transforming growth factor beta 1 (TGFb1), TGFB1 (gene 7040)
Description: BSK_BE3C_TGFb1: BioMAP Diversity Plus: BE3C Assay for Transforming growth factor beta 1 (TGFb1) Biomarker Activity (AID 2283036). The following applies: primary human bronchial epithelial cells; actives raise or lower the signal. The essentials: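 Human primary bronchial epithelial cells (BE3C system) were dosed with chemical and TGF-b1 levels measured by ELISA at 24 h. Activity was fitted bidirectionally relative to DMSO negative control as baseline.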

Read-out in experiment [8]: Plasminogen activator inhibitor-1 (PAI1), SERPINE1 (gene 5054)
Description: BSK_BE3C_PAI1: BioMAP Diversity Plus: BE3C Assay for Plasminogen activator inhibitor-1 (PAI1) Biomarker Activity (AID 2283037). The note with it: primary human bronchial epithelial cells; actives raise or lower the signal. The essentials: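 Human primary bronchial epithelial cells were exposed to chemical for 24 h, then PAI-1 was quantified by ELISA. Activity was fitted bidirectionally relative to the DMSO negative control baseline.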

Read-out in experiment [9]: urokinase plasminogen activator (uPA), PLAU (gene 5328)
Kind of experiment: BSK_BE3C_uPA: BioMAP Diversity Plus: BE3C Assay for urokinase plasminogen activator (uPA) Biomarker Activity (AID 2283038).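 For outcome: uPA protein level quantified by ELISA in cell cultures; uPA read one day after compound addition.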 The following applies: primary human bronchial epithelial cells; actives raise or lower the signal. In short, it runs like this:
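Human primary bronchial epithelial cells were exposed to chemical for 24 h, then uPA levels were measured by ELISA. Responses were fitted bidirectionally against DMSO as negative control and baseline. Parallel SRB staining of total protein gauged overt cytotoxicity.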

Read-out in experiment [10]: Urokinase-type plasminogen activator receptor (uPAR), PLAUR (gene 5329)
Description: BSK_BE3C_uPAR: BioMAP Diversity Plus: BE3C Assay for Urokinase-type plasminogen activator receptor (uPAR) Biomarker Activity (AID 2283039).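 For outcome: cells exposed to compound for one day before measurement.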 The note with it: primary human bronchial epithelial cells; actives raise or lower the signal. In short, it runs like this: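 Primary human bronchial epithelial cells were dosed with chemical and harvested 24 h later; uPAR was quantified by ELISA. Activity was fitted bidirectionally against DMSO as negative control and baseline.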

Molecules are shown by their SMILES. Where “and” joins values, the source holds several entries; their conditions need not be identical. Equal values may be shown once. Some compounds were tested as several samples or in several runs, with calls that do not always agree. Calls of active or inactive are those of the source. Rule for the calls: active = hit-call score of the fitted dose curve at least 0.9, where 1 is the maximum; inactive = score below 0.9.

As to `Nc1ccc(C(=O)O)cc1`, the result in experiment [1], in experiment [2], in experiment [3], in experiment [4], in experiment [5] and in [6] was inactive. Further, the result in experiment [7], in experiment [8], in experiment [9] and in [10] was inactive.

For `COc1ccc(C(=O)/C(Br)=C\C(=O)O)cc1`, the AC50 in experiment [1] is 32.5 µM (active) and 32.2 µM (active); in experiment [2], 29.8 µM (active); in experiment [3] it was 26.8 µM (active) and 20 µM (active); in [4] it was 22.1 µM (active) and 20 µM (active); in experiment [5], 20 µM (active); in experiment [6], 28.8 µM (active). The AC50 in experiment [7] is 8.23 µM (active); in [8], 8.24 µM (active); in experiment [9], 20 µM (active). Besides, the result in [2], in experiment [6], in experiment [7], in experiment [8], in experiment [9] and in experiment [10] was inactive.

In the case of `CCNc1nc(NC(C)(C)C)nc(OC)n1`, the result in [1], in experiment [2], in experiment [3], in experiment [4], in experiment [5] and in experiment [6] was inactive. Also, the result in [7], in experiment [8], in experiment [9] and in experiment [10] was inactive.

Regarding `CCOC(=O)/C=C\C(=O)OCC`, the outcome in experiment [1], in experiment [2], in experiment [3], in [4], in experiment [5] and in experiment [6] was inactive. Moreover, the result in experiment [7], in experiment [8], in [9] and in [10] was inactive.

On to `O=C(Oc1ccccc1)c1ccccc1C(=O)Oc1ccccc1`, for which the outcome in experiment [1], in [2], in [3], in experiment [4], in [5] and in experiment [6] was inactive. For the same molecule, the outcome in experiment [7], in experiment [8], in [9] and in experiment [10] was inactive.

Take `Nc1cccc(N)n1`: the result in experiment [1], in [2], in experiment [3], in [4], in [5] and in experiment [6] was inactive. For the same molecule, the outcome in [7], in experiment [8], in [9] and in experiment [10] was inactive.

For `CC(C)c1cccc(C(C)C)c1N`, the result in experiment [1], in experiment [2], in experiment [3], in experiment [5], in experiment [6] and in experiment [7] was inactive. Also, the result in experiment [8], in [9] and in experiment [10] was inactive. Besides, the AC50 in experiment [4] was 32 µM (active).

For `O=C1CCCCCCCCCCC1`, the outcome in [1], in [2], in experiment [3], in experiment [4], in experiment [5] and in experiment [6] was inactive. The result in [7], in [8], in experiment [9] and in experiment [10] was inactive.

For the molecule `CC1=CC=C(C(C)C)CC1`, the result in experiment [1], in experiment [2], in [3], in [4], in experiment [5] and in [6] was inactive. The result in experiment [7], in [8], in experiment [9] and in experiment [10] was inactive.

For the molecule `CC=C(C)C=CC=C(C)C`, the result in experiment [1], in experiment [2], in experiment [4], in experiment [5], in experiment [6] and in [7] was inactive. In addition, the outcome in experiment [8] and in experiment [10] was inactive. Further, the AC50 is 15.9 µM (active) in experiment [3] and 0.0546 µM (active) in experiment [9].

As to `Oc1c(Cl)cc(Cl)c(Cl)c1Cl`, the AC50 is 20 µM (active) in experiment [1]; 6.25 µM (active) in experiment [3]; 20 µM (active) in [4]; 20 µM (active) in [5]; 7.51 µM (active) in experiment [8]; 6.07 µM (active) in experiment [9]. In experiment [10], the AC50 is 20 µM (active). The result in experiment [2], in [6] and in experiment [7] was inactive.

In the case of `CC(C)[N+](C)(CCOC(=O)C1c2ccccc2Oc2ccccc21)C(C)C`, the result in [1], in experiment [2], in [3], in experiment [4], in [5] and in [6] was inactive. For the same molecule, the outcome in [7], in experiment [8], in experiment [9] and in experiment [10] was inactive.

Take `CC/C=C\C/C=C\C/C=C\CCCCCCCC(=O)OC`: the AC50 was 30.9 µM (active) in experiment [1]; 13.4 µM (active) in experiment [3]; 29 µM (active) in experiment [4]; 11.8 µM (active) in experiment [5]; 29.6 µM (active) in experiment [6]; 9.17 µM (active) in [7]. Besides, the AC50 is 25.5 µM (active) in experiment [8], 29.8 µM (active) in experiment [9] and 28.8 µM (active) in experiment [10]. For the same molecule, the outcome in [2] was inactive.

For `c1ccc2c(c1)[nH]c1ccccc12`, the result in [1], in experiment [2], in experiment [3], in [4], in experiment [5] and in experiment [6] was inactive. Also, the outcome in [7], in experiment [8], in [9] and in experiment [10] was inactive. For the same molecule, in experiment [5], the AC50 is 20.1 µM (active).

Broadly, the AC50 is the concentration at which the activity in the assay is half-maximal.
